Rows were chosen to be rich in hits. Some 2.4% of all compounds tested hit in one or more screens of this group.
M1 ag: human M1 muscarinic receptor agonists, primary screen, Fluo-8 calcium fluorescence, CHO-K1 cells, HTS | CHO-K1 hM1, agonist mode; 0% DMSO, 100% acetylcholine EC100 | activation, % at 3 µM | hit rate 0.33% among 360,000 | AID 588814, 2011;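 active means activation above the run's mean compound activation plus 3 SD, cut at about 16% in these data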;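 further: peak over basal fluorescence ratio within a 140 s kinetic read after compound addition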
Target sequence (P11229 whole entry, looked up): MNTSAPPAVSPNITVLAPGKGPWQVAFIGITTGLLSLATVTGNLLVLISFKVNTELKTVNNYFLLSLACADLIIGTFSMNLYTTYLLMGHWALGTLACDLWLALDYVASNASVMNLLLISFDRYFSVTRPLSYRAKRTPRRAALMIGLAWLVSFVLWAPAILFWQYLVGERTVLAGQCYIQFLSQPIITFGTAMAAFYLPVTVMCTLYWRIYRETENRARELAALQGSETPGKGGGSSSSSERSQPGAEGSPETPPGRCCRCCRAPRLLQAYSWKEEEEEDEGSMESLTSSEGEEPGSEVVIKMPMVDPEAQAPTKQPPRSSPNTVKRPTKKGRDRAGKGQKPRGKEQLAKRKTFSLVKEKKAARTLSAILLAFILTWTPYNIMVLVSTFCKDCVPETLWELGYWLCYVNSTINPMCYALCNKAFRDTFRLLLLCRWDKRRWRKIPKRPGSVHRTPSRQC
CHO-K1 Ca antag: M1 antagonist counterscreen hit in parental CHO-K1 cells; ATP-induced calcium, Fluo-8 fluorescence; inhibition, % at 3 µM; hit rate 0.6% among 360,000;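 active means inhibition above a per-plate cutoff, the plate's mean sample inhibition plus 3 SD, cut at about 24% in these data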
CHRM1 PAM: human M1 muscarinic receptor positive allosteric modulators, primary screen, CHO-K1 cells, Fluo-8 calcium fluorescence, 1536-well; hit rate 0.088% among 360,000; activation, % at 3 µM; Muscarinic acetylcholine receptor M1 (Homo sapiens), P11229; CHO-K1 hM1, ACh EC20; 0% = ACh EC20, 100% = maximal ACh; in the data active means activation above about 19%, passing the limit was not always enough
CHO-K1 Ca ag: counter-screen for M1 agonists: effect in parental CHO-K1 cells; Fluo-8 calcium fluorescence; scaled to maximal ATP response, vehicle zero; activation, % at 3 µM; hit rate 0.48% among 360,000; AID 602248, 2012; in the data active means activation above about 15%;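 further: untransfected CHO-K1 host cells lacking M1 receptor as counterscreen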
M1 PAM parental: nonselective calcium activators in parental CHO-K1 cells, primary screen, counter-screen for M1 PAM project, cell-based, Fluo-8 calcium fluorescence, full deck, 1536-well | ATP EC20; 0% at ATP EC20, 100% at ATP max | hit rate 0.02% among 360,000 | activation, % at 3 µM;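 active means activation above the run cutoff, the mean activation of all test compounds plus 3 SD, cut at about 40% in these data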;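 further: peak over basal fluorescence ratio in a 140 s read after ATP addition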
CHRM1 antagonist: human M1 muscarinic receptor antagonists, primary screen, CHO-K1 cells, Fluo-8 calcium fluorescence, 1536-well; Muscarinic acetylcholine receptor M1 (Homo sapiens), P11229; CHO-K1 hM1, ACh EC80 antagonist; inhibition, % at 3 µM; hit rate 1.3% among 360,000; AID 588852, 2011;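 active means percent inhibition above its own plate's cutoff, namely the mean of that plate's compound wells plus 3 SD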;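 further: peak over basal fluorescence ratio during 140 s after agonist addition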
Large screens that a line does not name were inactive.

Cc1cccc2cc(CN(CCN3CCOCC3)C(=O)Nc3ccccc3F)c(=O)[nH]c12	CHO-K1 Ca antag 30.0
Cc1ccc(S(=O)(=O)n2c(C)nc3cc(C)ccc32)cc1	none
O=C(NCCc1ccccc1)C(=O)NCC1OCCN1S(=O)(=O)c1ccc2c(c1)OCCO2 (stereo not given)	CHO-K1 Ca ag 19.2
COc1cccc(N2CC(C(=O)Nc3nnc(SCc4ccccn4)s3)CC2=O)c1 (stereo not given)	none
COc1ccccc1OCCSc1nc2ccccc2n1CC(O)CO (stereo not given)	none
Cc1cccc(NC(=O)CSc2nc3ccccc3c3nc(CCc4c(C)n[nH]c4C)nn23)c1	CHRM1 antagonist 51
NCCCCCc1nnc(SCc2ccc(Cl)c(Cl)c2)o1	CHRM1 antagonist 47.8
COc1ccccc1-c1ccc(/C=C2\C=CC(=O)O2)o1	M1 ag 27.0, CHO-K1 Ca ag 28.0
CCCCCCCCCCCCCCCC[N+](C)(C)CCl	CHRM1 antagonist 43
CC1CCN(CCCCOc2ccc(C(C)(C)C)cc2)CC1	CHRM1 antagonist 60
Cc1cc(C)c(OCC(=O)Nc2ccccc2N2CCOCC2)c(C)c1	M1 ag 18, CHO-K1 Ca ag 17
COc1cc(OC)cc(C(=O)NCC2CCCN(Cc3ccc(SC)cc3)C2)c1 (stereo not given)	none
O=C(/C(N=Nc1cccc([N+](=O)[O-])c1)=C(/O)c1ccc(Br)cc1)C(F)(F)F	CHRM1 antagonist 48
COc1ccc(OC)c(/C=N/NC(=O)CSc2cc(C)nc3c(OC)cccc23)c1	none
C[C@@H]1CCCCCCCCCCC1=O	none
Cc1ccc(C)c(C(=O)CCC(=O)Nc2ccc(N3CCN(C)CC3)cc2C)c1	none
CCN(CC)CCCOC(=O)C1(c2ccccc2)CCCC1	CHRM1 antagonist 99.1
Cn1cccc1/C=N/n1c(-c2ccco2)n[nH]c1=S	none
C/C(=N\OCC(=O)OC(C)C(=O)Nc1ccc(C(N)=O)cc1)c1ccc2c(c1)OCO2 (stereo not given)	none
CCC1/C(=N\O)CC(c2ccco2)NC1c1ccco1 (stereo not given)	none
O=C(CN1C(=O)COc2ccccc21)NCCN1CCC(Cc2ccccc2)CC1	CHRM1 antagonist 30
COc1ccc(OC)c(NC(=O)COC(=O)c2c3c(nc4ccccc24)CCCC3)c1	CHRM1 antagonist 38
O=C(COc1ccccc1Cl)NC(=O)NC1CCCC1	CHRM1 antagonist 34.2
COCCNC(=O)C1(C)CCCN(Cc2csc(-c3ccc(Cl)cc3)n2)C1 (stereo not given)	none
Cc1cc(NC(=O)CS(=O)c2cn(Cc3cccc(Cl)c3)c3ccccc23)no1 (stereo not given)	M1 ag 23
CCC(=O)NCCc1nc2cc(NC(=O)c3ccccc3Cl)ccc2n1C	CHRM1 PAM 30
CC(C)C[C@H]1CNC(=S)N1CC1CCN(CCCC2CCCC2)CC1	CHRM1 antagonist 75.4
CCOc1ccc(NS(=O)(=O)c2ccc(C(=O)NCc3ccncc3)cc2)cc1	none
O=C(NCCCN1CCOCC1)c1ccc(Sc2ccccc2Cl)c([N+](=O)[O-])c1	CHRM1 antagonist 31.4
CCC(C)[C@H](NS(=O)(=O)c1ccc(C)cc1)C(=O)N1CCC(C(=O)N2CCC(C(N)=O)CC2)CC1 (stereo not given in full)	none
CSc1ccccc1OCc1cc(C(=O)N2CCC(c3ccncc3)CC2)no1	CHRM1 antagonist 41.1
CC(=O)n1cc([C@H]2C=C(C(N)=O)O[C@@H](OCc3ccc(CO)cc3)C2)c2ccccc21	M1 ag 23, CHO-K1 Ca ag 20
CC1(C)Cc2cccc(OCC(=O)Nc3cc(C(F)(F)F)ccc3N3CCOCC3)c2O1	CHO-K1 Ca antag 30
O=C(NCc1ccco1)C1Cc2c(-c3cccc(F)c3)ccnc2O1 (stereo not given)	none
CCN1CCN(C(=O)CCCn2c(C)c3cnn(-c4ccccc4)c(=O)c3c2C)CC1	CHRM1 PAM 25
CC(C)N1CCc2c(sc(NC(=S)NC(=O)c3ccccc3)c2C#N)C1	none
COc1ccc(CCNC(=O)c2cccc(C(=O)NCCc3ccc(OC)cc3)n2)cc1	none
CCCOc1cccc(C(=O)NCCNC(=O)c2cnccn2)c1	none
O=C1NCCN(CC2CCN(CCc3ccc(Cl)c(Cl)c3)CC2)C1=O	none
CCC(=O)N(Cc1cc(=O)[nH]c2ccccc12)c1ccccc1C	CHO-K1 Ca antag 55
CC(=O)c1c(C)[nH]c(C(=O)OCC(=O)Nc2nnc(-c3ccccc3)o2)c1C	none
CN(CCC#N)C(=O)COC(=O)c1ccc2c(c1)C(=O)N(C1CCCCC1)C2=O	none
CCN1C(=O)/C(=C/c2ccc(OCc3ccc(C(=O)O)cc3)c(Cl)c2)NC1=S	CHO-K1 Ca antag 29, CHO-K1 Ca ag 16
CCc1nc2ccc(C(=O)N3CCN(C)CC3)cn2c1N(C)CCC(C)C	none
COc1ccccc1CN1CC(C(=O)N(C)Cc2ccc(C)o2)CCC1=O (stereo not given)	none
CC(=O)Nc1ccc2c(c1)CN(c1cc(C)ccc1C)CO2	CHO-K1 Ca antag 24.8
COc1ccc(CNS(=O)(=O)c2ccc3c(c2)N(C(C)=O)CC(C)S3)cc1 (stereo not given)	CHO-K1 Ca ag 17
CC[C@@H](C)[C@@H]1CN([C@@H](CN2CCC[C@H]2CN2C(N)=NC[C@H]2C(C)C)C(C)C)C(=N)N1CCc1ccc(Cl)c(Cl)c1	none
CCN(CC)Cc1cc(Oc2ccc(O)c(CN(CC)CC)c2)ccc1O	CHRM1 antagonist 35
CC1CC(C)CN(CCOCCSc2ccccc2)C1 (stereo not given)	none
CC(C)Cn1c(N)c(C(=O)COC(=O)CCc2nc3ccccc3s2)c(=O)n(C)c1=O	CHO-K1 Ca ag 15
C=CCN(C(=O)CCC(=O)Nc1cc(C)on1)C(C(=O)NC(C)(C)C)c1ccc(OC)cc1 (stereo not given)	none
CN1C(=O)c2ccc(N3CCCC3)cc2C1=O	none
O=C(NCCCN1CCCCCC1)C1CCCN(S(=O)(=O)c2cccc3nsnc23)C1 (stereo not given)	none
Cc1ccc(Nc2nc(-c3ccc(S(=O)(=O)N4CCOCC4)cc3)cs2)cc1Cl	none
N#Cc1ccc(NC(=O)Nc2ccc(Cl)cc2)cc1	CHO-K1 Ca antag 25.7, CHRM1 antagonist 32.1
COC(=O)c1ccc(CN2CCC(CO)(Cc3cccc(OC)c3)CC2)cc1	CHRM1 antagonist 74.6

Compound activity deposited in PubChem by The Scripps Research Institute Molecular Screening Center.
